Results filed as inconclusive are left out. Activity calls are given as the source filed them. Unless noted, calls come from the whole dose curve; as a rule, active = well fitted curve in either direction with a large enough effect (not every such curve was filed as active); inconclusive = small, poorly fitted or top-dose-only effect, or another doubt; inactive = flat fitted curve, though single readings scatter.
Assays:
[1] = biological target: Lysosomal acid glucosylceramidase (Homo sapiens) (UniProt P04062); test: Glucocerebrosidase-p2 (AID 348; in the data active = potency below about 10 µM; note: potency is the fitted concentration of half-maximal effect); settings: purified GBA, blue fluorogenic substrate, 40 min
Method in brief: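 Compounds titrated from 0.6 nM upwards against 0.2 nM enzyme in pH 5.9 citric acid/KH2PO4, taurocholate, tween-20; blue fluorogenic substrate 80 uM, 40 min room temperature, stopped and read Ex 365/Em 440 for AC50.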

[2] = AP1 Signaling Pathway (AID 357); settings: ME-180 AP-1-bla reporter, EGF-induced, beta-lactamase ratio, 5 h; at 7.69 µM (top of the series) unless noted;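 note: ME-180 reporter cells stimulated with EGF at its EC50 level; % is set by controls: 0 for no effect and ±100 for the full control effect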
Method in brief: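 First, ME-180 AP-1-bla cells were cultured overnight at 37 °C in low-serum Opti-MEM. Next, titrated compounds with EC50 EGF were incubated 5 hours. Finally, CCF4 was added for 2.5 hours and the 460/530 nm ratio recorded.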

[3] = Stat Signaling Pathway (AID 446); settings: ME-180 SIE beta-lactamase reporter, IL-6 stimulated, 5 h; at 7.69 µM (top of the series) unless noted;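 note: ME-180 cervical cancer cells given 40 pM IL-6 alongside compound; SIE-controlled beta-lactamase reporter measured as 460/530 nm FRET emission ratio; % is set by controls: 0 for no effect and ±100 for the full control effect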
Method in brief: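 ME-180 cells carrying a SIE-driven beta-lactamase reporter are stimulated with 40 pM IL-6 for 5 h at 37C in the presence of compound. The 460/530 nm FRET substrate ratio is read after 2.5 h at RT. Data are normalised to 300 pM IL-6 and to 125 nM JAK inhibitor controls.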

[4] = biological target: Glucocorticoid receptor (Homo sapiens) (UniProt P04150); test: GR-GFP Redistribution (AID 450;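 active = compounds whose dose series gives a full or clear partial fitted curve of increased nuclear translocation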; note: potency is the fitted concentration of half-maximal effect); settings: U2OS GR-GFP nuclear translocation, laser cytometry, 2 h
[5] = biological target: Glucocorticoid receptor (Homo sapiens) (UniProt P04150); test: GR-EFC Redistribution (AID 451; calls by dose curve; note: potency is the fitted concentration of half-maximal effect); settings: CHO-K1 GR-EFC translocation, beta-gal luminescence, 2 h
Method in brief: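 CHO-K1 cells expressing nuclear EA and GR-ED fragments of b-gal; compounds titrated up to 46 uM final, 2 h at 37 C. GR nuclear translocation read as complemented b-gal luminescence after 1 h RT detection.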

[6] = biological target: Mitogen-activated protein kinase 10 (Mus musculus) (UniProt Q61831); test: JNK3 AlphaScreen Assay (AID 530); settings: JNK3 lysate, c-Jun phosphorylation; series mostly up to 11.4 µM;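 note: kinase came from lysate of stimulated human HepG2 cells; signal reports phosphorylation of biotinylated GST-cJun 1-79 at Ser73 with 10 µM ATP; % is set by controls: 0 for no effect and ±100 for the full control effect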
Method in brief: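 qHTS format: compounds tested as titrations against IL-1beta/TNF-alpha-activated HepG2 lysate JNK3 with biotin-GST-cJun substrate and 10 uM ATP at room temperature. Loss of anti-phospho-cJun AlphaScreen signal indicates inhibition.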

[7] = biological target: 3',5'-cyclic-AMP phosphodiesterase 4B (Homo sapiens) (UniProt Q07343); test: qHTS Assay for Inhibitors of PDE-IV (AID 607; active = well fitted activation curve with a large enough effect in the main read-out, with a control signal flat, not every such curve was filed as active; note: % of control where 0% means no effect); settings: HEK293 ACTOne CNG channel cells, membrane potential fluorescence; series mostly up to 22.9 µM
Method in brief: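 HEK293 ACTOne cells with CNG channel (1000/well), endogenous PDE4; membrane potential dye, compounds up to 22.9 uM final. Fluorescence Ex 535/Em 590; RO 20-1724 (100 uM final) as reference.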

[8] = biological target: Cytochrome P450 2D6 (Homo sapiens) (UniProt P10635); test: qHTS Assay for Inhibitors and Substrates of Cytochrome P450 2D6 (AID 891; active = well fitted curve in the direction sought with a large enough effect; an effect the other way counts as inactive or inconclusive; note: potency is the fitted concentration of half-maximal effect; nearly all actives have a fitted effect of over 60% in size); settings: recombinant CYP2D6, luciferin-ME EGE luminescence; series mostly up to 11.4 µM
Method in brief: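 Human CYP2D6 (5 nM) with 30 uM Luciferin-ME EGE (at Km) in 100 mM KPO4, compound preincubated 10 min, then NADPH regeneration system for 60 min at room temperature. Luciferin read by luminescence; normalized to 1.43 uM quinidine.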

[9] = biological target: Cytochrome P450 2C19 (Homo sapiens) (UniProt P33261); test: qHTS Assay for Inhibitors and Substrates of Cytochrome P450 2C19 (AID 899; active = well fitted curve in the direction sought with a large enough effect; an effect the other way counts as inactive or inconclusive; note: nearly all actives have a fitted effect of over 60% in size; note: potency is the fitted concentration of half-maximal effect; for activity, negative = inhibition: % is set by controls: 0 for no effect and ±100 for the full control effect); settings: recombinant CYP2C19, luciferin-H EGE luminescence; series mostly up to 11.4 µM
Method in brief: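 5 nM human CYP2C19 with 10uM Luciferin-H EGE (at KM) in 50mM KPO4, compound preincubated 10 min at 37C, then NADPH regeneration for 60 min at 37C. Luciferin read by luminescence after detection reagent; normalized to 57uM ketoconazole as full inhibition.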

[10] = biological target: Cytochrome P450 3A4 (Homo sapiens) (UniProt P08684); test: qHTS Assay for Inhibitors and Substrates of Cytochrome P450 3A4 (AID 884; active = well fitted curve in the direction sought with a large enough effect; an effect the other way counts as inactive or inconclusive; note: potency is the fitted concentration of half-maximal effect; nearly all actives have a fitted effect of over 50% in size); settings: recombinant CYP3A4, Luciferin-PPXE luminescence; series mostly up to 57.1 µM
Method in brief: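 20 nM human CYP3A4 with 25 uM Luciferin-PPXE (at KM) in 200 mM KPO4, preincubated 10 min with compound; NADPH regeneration started a 60 min RT reaction. Luciferin detected by luminescence, normalized to 57 uM ketoconazole as full inhibition.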

[11] = biological target: Cytochrome P450 3A4 (Homo sapiens) (UniProt P08684); test: qHTS Assay for Activators of Cytochrome P450 3A4 (AID 885; active = well fitted curve in the direction sought with a large enough effect; an effect the other way counts as inactive or inconclusive; note: nearly all actives have a fitted effect of over 65% in size); settings: recombinant CYP3A4, Luciferin-PPXE luminescence, 60 min; series mostly up to 11.4 µM
Method in brief: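 Human CYP3A4 (20 nM) with Luciferin-PPXE at 25 uM (its KM) in 200 mM KPO4; 10 min compound preincubation, then NADPH regeneration and 60 min reaction at RT. Luciferin read by luminescence; normalized to 57 uM ketoconazole full inhibition.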

Glucocorticoid receptor (Homo sapiens), sequence (P04150 whole entry, looked up, the tested form may be a part): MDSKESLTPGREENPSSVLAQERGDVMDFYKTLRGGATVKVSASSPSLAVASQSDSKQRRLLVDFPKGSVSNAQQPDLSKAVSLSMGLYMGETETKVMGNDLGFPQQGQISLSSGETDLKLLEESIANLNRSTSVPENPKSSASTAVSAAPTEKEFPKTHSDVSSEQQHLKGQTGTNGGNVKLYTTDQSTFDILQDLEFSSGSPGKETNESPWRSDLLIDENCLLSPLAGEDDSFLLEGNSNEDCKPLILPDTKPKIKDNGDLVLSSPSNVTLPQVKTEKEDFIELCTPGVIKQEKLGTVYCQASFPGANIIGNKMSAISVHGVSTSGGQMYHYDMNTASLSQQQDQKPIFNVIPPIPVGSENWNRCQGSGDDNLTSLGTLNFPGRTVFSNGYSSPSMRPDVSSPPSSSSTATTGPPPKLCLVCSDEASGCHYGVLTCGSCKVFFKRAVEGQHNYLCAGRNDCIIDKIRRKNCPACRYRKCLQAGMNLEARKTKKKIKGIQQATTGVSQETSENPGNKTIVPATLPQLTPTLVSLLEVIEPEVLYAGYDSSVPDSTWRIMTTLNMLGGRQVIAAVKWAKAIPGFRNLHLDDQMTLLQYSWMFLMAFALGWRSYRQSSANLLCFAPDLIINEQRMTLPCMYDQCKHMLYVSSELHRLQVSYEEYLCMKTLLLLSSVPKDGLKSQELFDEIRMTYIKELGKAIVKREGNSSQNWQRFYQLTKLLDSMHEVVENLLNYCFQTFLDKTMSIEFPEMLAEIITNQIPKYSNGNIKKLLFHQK
Cytochrome P450 3A4 (Homo sapiens), sequence (P08684 whole entry, looked up): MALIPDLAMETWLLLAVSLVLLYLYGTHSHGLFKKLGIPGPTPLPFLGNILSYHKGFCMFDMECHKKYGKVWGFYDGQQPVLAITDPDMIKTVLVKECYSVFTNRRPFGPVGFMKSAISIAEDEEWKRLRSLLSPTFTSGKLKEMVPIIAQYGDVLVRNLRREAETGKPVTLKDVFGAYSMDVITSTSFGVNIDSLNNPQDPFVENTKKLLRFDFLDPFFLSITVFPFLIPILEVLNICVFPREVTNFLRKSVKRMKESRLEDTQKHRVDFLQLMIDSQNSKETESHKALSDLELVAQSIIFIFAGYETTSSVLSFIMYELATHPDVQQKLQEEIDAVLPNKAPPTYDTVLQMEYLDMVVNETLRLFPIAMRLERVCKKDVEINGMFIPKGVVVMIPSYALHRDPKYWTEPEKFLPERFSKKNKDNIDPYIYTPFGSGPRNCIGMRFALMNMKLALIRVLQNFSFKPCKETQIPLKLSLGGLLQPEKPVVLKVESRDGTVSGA
3',5'-cyclic-AMP phosphodiesterase 4B (Homo sapiens), sequence (Q07343 whole entry, looked up): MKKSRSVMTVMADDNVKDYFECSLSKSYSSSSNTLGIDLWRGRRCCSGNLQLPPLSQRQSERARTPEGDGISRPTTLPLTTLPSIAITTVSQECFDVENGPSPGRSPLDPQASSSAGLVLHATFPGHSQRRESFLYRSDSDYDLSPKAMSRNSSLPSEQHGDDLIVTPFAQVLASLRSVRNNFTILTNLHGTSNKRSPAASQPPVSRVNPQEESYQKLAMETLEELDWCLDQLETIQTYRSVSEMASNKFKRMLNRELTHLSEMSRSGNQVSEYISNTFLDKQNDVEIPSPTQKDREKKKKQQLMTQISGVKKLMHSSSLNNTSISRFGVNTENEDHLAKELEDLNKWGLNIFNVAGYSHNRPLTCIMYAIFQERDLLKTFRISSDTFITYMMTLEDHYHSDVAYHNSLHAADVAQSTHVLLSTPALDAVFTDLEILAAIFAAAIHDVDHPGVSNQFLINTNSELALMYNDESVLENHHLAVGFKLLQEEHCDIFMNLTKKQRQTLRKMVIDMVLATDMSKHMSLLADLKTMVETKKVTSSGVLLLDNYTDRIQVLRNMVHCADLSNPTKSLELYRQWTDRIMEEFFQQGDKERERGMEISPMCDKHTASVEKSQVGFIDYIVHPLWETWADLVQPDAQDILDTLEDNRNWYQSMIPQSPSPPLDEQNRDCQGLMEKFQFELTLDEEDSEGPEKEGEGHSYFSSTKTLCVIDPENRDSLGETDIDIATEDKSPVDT
Cytochrome P450 2C19 (Homo sapiens), sequence (P33261 whole entry, looked up): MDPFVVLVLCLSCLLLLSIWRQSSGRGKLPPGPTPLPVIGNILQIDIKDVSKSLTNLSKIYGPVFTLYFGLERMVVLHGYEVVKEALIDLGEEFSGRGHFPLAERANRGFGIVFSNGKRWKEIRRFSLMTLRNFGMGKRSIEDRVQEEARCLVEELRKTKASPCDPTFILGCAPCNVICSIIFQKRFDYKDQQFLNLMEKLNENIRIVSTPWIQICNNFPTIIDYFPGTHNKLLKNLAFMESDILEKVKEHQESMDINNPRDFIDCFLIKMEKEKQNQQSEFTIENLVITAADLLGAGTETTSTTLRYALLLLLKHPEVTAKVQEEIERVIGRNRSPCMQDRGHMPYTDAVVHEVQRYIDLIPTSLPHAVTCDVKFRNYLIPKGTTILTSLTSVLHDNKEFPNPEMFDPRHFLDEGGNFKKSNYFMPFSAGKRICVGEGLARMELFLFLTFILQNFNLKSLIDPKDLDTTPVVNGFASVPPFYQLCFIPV
Lysosomal acid glucosylceramidase (Homo sapiens), sequence (P04062 whole entry, looked up): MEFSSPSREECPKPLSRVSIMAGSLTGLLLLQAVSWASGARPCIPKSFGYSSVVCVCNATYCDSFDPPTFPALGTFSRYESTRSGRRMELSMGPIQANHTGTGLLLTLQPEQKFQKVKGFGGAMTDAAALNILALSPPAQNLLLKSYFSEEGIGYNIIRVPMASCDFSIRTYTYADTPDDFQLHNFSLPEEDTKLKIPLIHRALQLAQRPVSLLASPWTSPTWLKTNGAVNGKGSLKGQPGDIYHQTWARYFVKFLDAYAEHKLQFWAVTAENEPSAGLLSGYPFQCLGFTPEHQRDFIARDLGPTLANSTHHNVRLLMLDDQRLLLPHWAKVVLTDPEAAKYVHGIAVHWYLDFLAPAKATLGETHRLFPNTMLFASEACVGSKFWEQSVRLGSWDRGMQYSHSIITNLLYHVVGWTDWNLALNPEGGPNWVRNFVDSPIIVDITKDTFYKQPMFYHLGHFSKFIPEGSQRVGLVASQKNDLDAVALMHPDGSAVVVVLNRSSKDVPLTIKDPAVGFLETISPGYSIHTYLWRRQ
Cytochrome P450 2D6 (Homo sapiens), sequence (P10635 whole entry, looked up): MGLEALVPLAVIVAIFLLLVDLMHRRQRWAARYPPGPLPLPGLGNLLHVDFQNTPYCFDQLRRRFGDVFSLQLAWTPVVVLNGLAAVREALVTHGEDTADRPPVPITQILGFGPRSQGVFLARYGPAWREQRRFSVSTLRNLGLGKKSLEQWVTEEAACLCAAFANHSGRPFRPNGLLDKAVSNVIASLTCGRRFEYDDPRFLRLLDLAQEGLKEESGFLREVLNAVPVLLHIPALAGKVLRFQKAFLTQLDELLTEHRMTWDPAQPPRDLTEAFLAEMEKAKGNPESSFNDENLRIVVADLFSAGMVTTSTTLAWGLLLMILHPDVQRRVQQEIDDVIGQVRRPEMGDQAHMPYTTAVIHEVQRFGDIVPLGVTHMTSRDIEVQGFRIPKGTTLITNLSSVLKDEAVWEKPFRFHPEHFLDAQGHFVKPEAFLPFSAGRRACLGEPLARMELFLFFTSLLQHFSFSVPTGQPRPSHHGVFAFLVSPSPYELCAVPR

CN(Cc1cccc2ccccc12)Cc1cccc2ccccc12
inactive: Potency [1] > 11.4 µM | activity change, negative = inhibition [2] 6.28% | activity, negative = inhibition [3] -2.17% | Potency [4] > 46 µM | Potency [5] > 9.22 µM | Potency [6] | Potency [7]
active: Potency [8] 0.398 µM | Potency [9] 1.58 µM

Cc1ccc(C(=N)c2ccccc2Cc2cccc3ccccc23)c2ccccc12
active: Potency [10] 3.98 µM | Potency [9] 1.26 µM
inactive: Potency [1] > 11.4 µM | activity change, negative = inhibition [2] -3.34% | activity, negative = inhibition [3] 13.8% | Potency [4] > 46 µM | Potency [5] > 9.22 µM | Potency [6] | Potency [7]

Clc1ccc(CSCc2ccc(Cl)cc2Cl)c(Cl)c1
inactive: Potency [1] > 11.4 µM | activity change, negative = inhibition [2] -7.04% | activity, negative = inhibition [3] 1.58% | Potency [4] > 46 µM | Potency [5] > 9.22 µM | Potency [6] | Potency [7]

N=C(N)SC(c1ccccc1)c1ccccc1
inactive: Potency [1] > 11.4 µM | activity change, negative = inhibition [2] 6.69% | activity, negative = inhibition [3] 0.795% | Potency [4] > 46 µM | Potency [5] > 9.22 µM | Potency [6] | Potency [7]

NC(CSS(=O)(=O)O)=N[C@@H]1C[C@H]2CC[C@@H]1C2
inactive: Potency [1] > 11.4 µM | activity change, negative = inhibition [2] 16.8% | activity, negative = inhibition [3] -5.27% | Potency [4] > 46 µM | Potency [5] > 9.22 µM | Potency [6] | Potency [7] | Potency [9]

COC(=O)c1ccc(CCc2cc(O)ccc2O)cc1
inactive: Potency [1] > 11.4 µM | activity change, negative = inhibition [2] -7.43% | activity, negative = inhibition [3] -16.8% | Potency [4] > 46 µM | Potency [5] > 9.22 µM | Potency [6] | Potency [7] | Potency [11]
active: Potency [9] 3.16 µM

COc1ccc(C(=O)N/N=C2/C(=O)c3c(C)cc(C)cc3CC2(C)C)cc1
active: Potency [10] 3.16 µM | Potency [9] 3.98 µM
inactive: Potency [1] > 11.4 µM | activity change, negative = inhibition [2] -13.7% | activity, negative = inhibition [3] 6.46% | Potency [4] > 46 µM | Potency [5] > 9.22 µM | Potency [6] | Potency [7] | Potency [11]

Oc1cc(O)c2c(c1)O[C@H](c1ccc(O)c(O)c1)[C@@H](O)[C@@H]2c1c(O)cc(O)c2c1O[C@@H](c1ccc(O)c(O)c1)[C@H](O)C2
inactive: Potency [1] > 11.4 µM | activity change, negative = inhibition [2] 16.5% | activity, negative = inhibition [3] -2.56% | Potency [4] > 46 µM | Potency [5] > 9.22 µM | Potency [6] | Potency [7]

Reference: PubChem BioAssay (NCATS)
